Only some compounds are listed: those with a hit (about 1.7% of all), similar ones and a draw of the others.
rTrxR1 inhibitor: blocks rat thioredoxin reductase 1. 390,000 compounds, 1% hits. AID 588453. recombinant rTrxR1, NADPH fluorescence consumption, selenite substrate. Potency, µM (doses to about 114 µM), for inactives: top-dose activity change, negative = inhibition, actives largely listed as inhibitors. O89049; also: % is scaled to controls: 0 for no effect and ±100 for the full control effect; nearly all actives have a fitted effect of over 65% in size
Target sequence (O89049 whole entry, looked up): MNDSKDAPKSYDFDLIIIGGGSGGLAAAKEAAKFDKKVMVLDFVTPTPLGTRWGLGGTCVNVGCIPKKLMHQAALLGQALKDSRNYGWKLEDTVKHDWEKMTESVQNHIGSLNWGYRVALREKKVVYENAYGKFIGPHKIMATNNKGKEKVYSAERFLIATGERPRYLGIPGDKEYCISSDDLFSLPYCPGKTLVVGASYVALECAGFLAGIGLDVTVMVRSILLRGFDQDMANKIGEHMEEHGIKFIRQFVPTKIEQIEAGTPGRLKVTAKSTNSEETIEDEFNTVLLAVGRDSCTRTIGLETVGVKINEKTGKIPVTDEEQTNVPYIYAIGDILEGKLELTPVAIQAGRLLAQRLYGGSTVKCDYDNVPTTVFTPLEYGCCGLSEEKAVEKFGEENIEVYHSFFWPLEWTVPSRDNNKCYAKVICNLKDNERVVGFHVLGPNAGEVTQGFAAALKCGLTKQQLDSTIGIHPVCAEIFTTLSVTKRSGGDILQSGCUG
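Rat TrxR1 (90 nM in the dispensed reagent) was pre-reduced with 400 uM NADPH for 5 min at room temperature, then incubated with compound for 15 min. After 400 uM selenite was added, NADPH fluorescence (Ex 340/Em 450 nm) was followed for 8 min.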
Anesthetic bind: binds horse apoferritin like a general anesthetic; Potency, µM (series often up to 77.5 µM), without a hit: top-dose activity change, negative = displacement, most hits filed as inhibitors; P02791; 350,000 compounds, 0.074% hits; apoferritin/1-aminoanthracene competitive binding, fluorescence; also: % is scaled to controls: 0 for no effect and ±100 for the full control effect; nearly all actives have a fitted effect of over 20% in size
Target sequence (P02791 2-175 limits assumed): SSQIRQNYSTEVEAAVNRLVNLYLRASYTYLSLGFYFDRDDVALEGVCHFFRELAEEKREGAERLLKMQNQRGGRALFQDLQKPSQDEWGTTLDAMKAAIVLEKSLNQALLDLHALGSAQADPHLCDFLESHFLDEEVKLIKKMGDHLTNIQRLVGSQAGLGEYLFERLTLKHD
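Probe: 1-aminoanthracene (50% saturated, PBS). Protein: horse-spleen apoferritin, 10 uM. Incubation: 10 min, room temperature. Detection: 380 nm excitation, 535 nm emission. Analysis: normalized response, four-parameter Hill.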
mIDH1 inhibitor: blocks human mutant IDH1 R132H enzyme; IDH1-R132H enzyme, NADPH consumption, diaphorase/resazurin fluorescence; Potency, µM (doses to about 76.6 µM), for the others: at the highest dose activity change, negative = inhibition, usual class: inhibitors; O75874; 390,000 compounds, 0.093% hits; AID 602179; also: % is scaled to controls: 0 for no effect and ±100 for the full control effect; nearly all actives have a fitted effect of over 65% in size
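IDH1-R132H (0.5 ug/mL) preincubated 30 min with compound, then NADPH (0.016 mM) and alpha-KG (2 mM) added; 80 min at RT, pH 7.5. Remaining NADPH coupled via diaphorase/resazurin to fluorescence (540/590 nm); concentration-response curves normalized to no-enzyme control.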
TrxR1 substrate: rat thioredoxin reductase 1 substrate activity | O89049 | purified TrxR1 substrate turnover, NADPH consumption readout | Potency, µM (top dose mostly 114 µM), inactives show at the top dose activity change, negative = substrate turnover | 390,000 compounds, 0.01% hits | AID 588456; also: % is scaled to controls: 0 for no effect and ±100 for the full control effect; nearly all actives have a fitted effect of over 50% in size
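Rat TrxR1, dispensed at 90 nM, was prereduced with 400 uM NADPH (final) for 5 min at ~22 deg C, then incubated with compound 15 min before 400 uM selenite. A first-read NADPH fluorescence drop versus no-compound background flagged substrates.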
ALOX12 inh: blocks human arachidonate 12S-lipoxygenase; purified 12hLO, xylenol orange hydroperoxide absorbance; 580,000 compounds, 1.1% hits; P18054; Potency, µM (series often up to 108 µM), without a hit: top-dose activity change, negative = inhibition, actives largely listed as inhibitors; AID 1671190; also: % is scaled to controls: 0 for no effect and ±100 for the full control effect
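Hydroperoxide product was detected by ferrous iron/xylenol orange as the 573 to 405 nm absorbance ratio. Arachidonic acid at 40 uM (final) was turned over for 30 min at room temperature by 150 nM human 12hLO, pH 7.0 Hepes buffer, after 15 min compound preincubation.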
Glioma ERSR ind: inducers of ER stress response in human glioma cells. 420,000 compounds, 0.02% hits. AID 602332. Potency, µM, without a hit: at the top dose activation, actives largely listed as activators. U87-MG GRP78 promoter luciferase reporter, 16 h; also: series mostly up to about 76 µM; % of control where 0% means no effect; nearly all actives have a fitted effect of over 35% in size
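Stably transfected U87-MG glioma cells carrying a GRP78-based luciferase sensor; 16 h compound incubation. Luminescence end-point read 10 min after Bright-Glo addition at room temperature.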
* marks the source's active call; other numbers are inactive results; ? = inconclusive; . = not tested or not shown; [ ] = another dose, or the depositor's remark. Calls follow the shape of the dose curve; as a rule, active = well fitted curve in the direction sought with a large enough effect; inconclusive = small, poorly fitted or top-dose-only effect, or another doubt; inactive = no such curve, though single readings can be large; an effect the other way counts as inactive or inconclusive. Potency is read from the fitted curve at half-maximal effect.

SMILES | rTrxR1 inhibitor | Anesthetic bind | mIDH1 inhibitor | TrxR1 substrate | ALOX12 inh | Glioma ERSR ind
COc1cc(OC)c(N(C)C(=O)c2nn(C)c3c2CSc2ccccc2-3)cc1Cl | 1% | -13% | -6% | -2% | -17% | -2%
O=S(=O)(NCC(c1ccco1)S(=O)(=O)c1cccs1)c1ccccc1 (centres undefined) | 16µM* | -11% | -9% | 2%[57.1 µM] | 4% | 1%
O=C(O)c1ccc(-n2cccc2/C=N\NC(=O)c2cc3cc(Br)ccc3o2)cc1 | -4% | 5% | 6% | -5% | 35µM* | -1%
COC(=O)C1=C(C(=O)OC)SC(=C(Cl)C(=S)Sc2ccccn2)S1 | . | . | . | . | 4.5µM* | .
CCOC(=O)C1=C(COC(=O)c2ccc([N+](=O)[O-])o2)NC(=O)NC1C (centres undefined) | 28µM* | . | 1% | -2% | -16% | -3%
CC(C)NC(=O)C1CCN(C(=O)c2ncn3c2COC(c2ccccc2)C3)CC1 (centres undefined) | . | . | . | . | 11% | .
CCS(=O)(=O)C1=NN2C(=N)/C(=C\c3ccc(OC(=O)c4ccco4)c(Br)c3)C(=O)N=C2S1 | . | -18% | . | . | . | .
O=C(Nc1cccc(-c2nc3ccccc3o2)c1)c1cc([N+](=O)[O-])ccc1N1CCOCC1 | 11% | 6% | -17% | -11% | -15% | -2%
Cc1cc(C)n(-c2nc3c(c(=O)n(CC(N)=O)c(=O)n3C)n2Cc2ccccc2F)n1 | . | . | . | . | 34% | .
O=C(CSc1ncccc1-c1nc2ccccc2[nH]1)NCc1ccco1 | ? | 2% | 11% | 119% | 14µM* | -1%
COCCNC(=S)NC(=O)c1ccc(C(C)(C)C)cc1 | ? | ? | 10% | -1% | 13µM* | 5%
Clc1ccc2nc(-c3ccco3)c(Cc3ccccc3)n2c1 | . | . | . | . | 18µM* | -7%
CC(C)Oc1ccc(C(CCNCc2ccc(O)cc2)c2ccccc2)cc1 (centres undefined) | 16% | -14% | -9% | -2% | 40µM* | -12%
C/C(CCc1oc2ccc(Cl)cc2c1-c1ccc(C)o1)=N\O | 10µM* | -10% | -5% | -5% | ? | -4%
CC1=NOC(=O)/C1=C/c1ccc(O)c(Br)c1 | ? | -4% | -2% | -15% | ? | -3%
CCCn1c(=O)[nH]c(=O)c2c1nc(-c1ccc(C#N)cc1)n2CCN1CCOCC1 | . | . | . | . | 28µM* | .
COCCn1c(=S)[nH]c2sc3c(c2c1=O)CCC(C)C3 (centres undefined) | ? | 4% | -2% | -4% | ? | 3%
CCOC(=O)c1c(S(=O)(=O)N2CCCC2)nn(CC)c1C | . | . | . | . | 13µM* | .
C=CCn1c(N)c(C(=O)NCCC2=CCCCC2)sc1=S | ? | -18% | 2% | -3% | 18µM* | 12%
Cc1ccc(C)c(C(=O)N2CCC3(CC2)NC(=O)N(c2cccc(F)c2)N3)c1 | . | . | . | . | 2.2µM* | .
O=C(Nc1ccc(Br)cc1)c1ccc(Nc2cc(-c3ccccc3)ncn2)cc1 | . | . | . | . | 0% | .
COC(=O)c1cccc(N2CCCC2=O)c1 | 25% | -17% | -1% | 3% | 1% | -1%
CC(=O)c1ccc(NC(=O)c2ccc3nc(-c4ccco4)c(-c4ccco4)nc3c2)cc1 | 2.5µM* | -17% | 6% | 1% | . | -13%
O=C(NCc1ccc(Cl)cc1)C(=O)Nc1ccc(Cl)c(C(F)(F)F)c1 | . | . | . | . | -1% | .
CN(C)CCCNc1cc(N2CCN(C3CCCCC3)CC2)c2noc3c2c1C(=O)c1ccccc1-3 | -3% | ? | 6% | -2% | 7% | -4%
SMILES | rTrxR1 inhibitor | Anesthetic bind | mIDH1 inhibitor | TrxR1 substrate | ALOX12 inh | Glioma ERSR ind
COC(=O)C1=C(O)/C(=C\c2ccc(CNS(=O)(=O)c3ccc(Cl)cc3)o2)N=C1C | 28µM* | -11% | -5% | -15% | 50µM* | -5%
C#CCN(C[C@H]1[C@H](OC(=O)NCCCCCC)[C@H](OC(=O)NCCCCCC)C[C@@H](C(=O)OC)[C@H]1C(=O)OC)S(=O)(=O)c1ccc(C)cc1 | . | . | -3% | . | -26% | 2%
CC(=O)N1CC[C@@H](CC(=O)O)[C@@H](CC2=NCCc3ccccc32)C1 | . | . | . | . | 7%[176 µM] | .
Cc1ccccc1N1C(=O)CC(Nc2ccc3c(c2)OCO3)C1=O (centres undefined) | 22% | -14% | 14% | 2% | ? | -1%
Cn1nnc(NC(=S)NC(=O)c2ccco2)n1 | -35% | 11% | 6% | -11% | ? | 0%
O=c1[nH]c2cc3c(cc2cc1CN(Cc1cccs1)Cc1nnnn1Cc1ccco1)OCCO3 | 16µM* | -6% | -12% | 27% | ? | 4%
Cc1ccc(C)c(OCc2cc(C(=O)N(C)Cc3n[nH]c4c3CCCC4)no2)c1 | . | . | . | . | 7% | .
O=C(N/N=C/c1ccncc1)c1cc([N+](=O)[O-])cc([N+](=O)[O-])c1O | -30% | -13% | 2% | -12% | 50µM* | 5%
COc1ccccc1N1C(=O)CC(N(O)c2ccccc2)C1=O (centres undefined) | -56% | -3% | 6% | 4%[57.1 µM] | ? | 0%
CCNc1cccc(C)c1C | . | . | . | . | -5% | .
COc1cccc(C2=Nc3cccc4cccc(c34)N2)c1 | -1%[57.1 µM] | -12% | 22% | 4%[57.1 µM] | ? | -1%
O=S(=O)(Nc1c(S(=O)(=O)c2ccccc2)c2nc3ccccc3nc2n1C1CCCCC1)c1ccccc1 | ? | 4% | 9% | 181% | 40µM* | 0%
c1cc(CNCc2cccc3[nH]ccc23)c2cc[nH]c2c1 | . | . | . | . | -16% | .
O=C(Nc1ccc2nc(-c3ccco3)[nH]c2c1)c1cccs1 | 71µM* | -6% | 0% | -11% | 0% | 1%
O=c1c(N2CCc3ccccc3C2)csc2ccc(Br)cc12 | -11%[57.1 µM] | -5% | 0% | -6%[57.1 µM] | 40µM* | 3%
C/C(=N\Nc1ccc(C(=O)O)cc1)c1ccc(Cl)s1 | 5% | 26% | 0% | -7% | -8% | -9%
C/C(=N\NC(=S)NCc1ccccc1)c1ccc(C)o1 | -16% | -8% | 0% | -6% | 16µM* | 4%
O=C(Cn1nc2c(cc1=O)CCCC2)Nc1cccc(-c2ncn[nH]2)c1 | . | . | . | . | 22% | .
Cc1cnc(C(=O)N[C@@H]2CCC[C@@H]2C(=O)N2CCOCC2)cn1 | . | . | . | . | 28% | .
CCOC(=O)C1=C(C)NC(=O)CC1C(=O)Nc1cc(Cl)cc(Cl)c1 (centres undefined) | . | . | . | . | 16µM* | .
Cc1ccc(-c2cc(Nc3cccc(C)c3)nc(C)n2)cc1 | . | . | . | . | 50µM* | .

Screening data: PubChem, National Center for Advancing Translational Sciences (NCATS)
